Inconclusive results are not listed. Active and inactive are the calls of the source. The call rests on the fitted dose curve; in most records, active means well fitted cell-killing curve with a large enough effect in the repeat runs; inconclusive means weak or mixed curves, or effect the other way; inactive means flat fitted curve, though single readings scatter.
experiment: qHTS RealTime-Glo MT Cell Viability Assay in HEK293 cells - 24 hour (AID 1224886); details: RealTime-Glo luminescence; series mostly up to 76.8 µM; activity change, negative = cytotoxicity: at the top concentration; further: nearly all actives have a fitted effect of over 50% in size; on activity change, negative = cytotoxicity: top concentration of the series differs between compounds
Excerpt: National Center for Advancing Translational Sciences [NCATS]
NIH Chemical Genomics Center [NCGC]
U.S. Environmental Protection Agency [EPA]
National Institutes of Environmental Health Sciences [NIEHS]
National Toxicology Program [NTP]
U.S. Food and Drug Administration [FDA]
Measure of cell viability is critical in the cell-base assay. Analysis of cell viability is necessary for the characterization of cell responses to cytotoxic drugs and environmental stress. A RealTime-Glo MT Cell Viability Assay to monitor cell viability in real time of continues cell culture during 40 hours of compound treatment was used to screen Tox21 10K library compounds in Hek293 cells. The RealTime-Glo MT Cell Viability Assay is a nonlytic, homogeneous, bioluminescent method to measure cell viability in real time using a simple, plate-based method. The assay involves adding NanoLuc luciferase and a cell-permeant prosubstrate to cells in culture. Viable cells reduce the proprietary prosubstrate to generate a substrate for NanoLuc luciferase. This substrate diffuses from cells into the surrounding culture medium, where it is rapidly used by the NanoLuc Enzyme to produce a luminescent signal. The signal correlates with the number of viable cells, making the assay well suited for cytotoxicity studies.
Tox21 Assay Protocol Summary:
The mixture of Hek293 cell suspension and reagents were dispensed at 600cells/6 ul/well in 1536-well tissue culture treated black solid bottom plates using a Multidrop dispenser. After the assay plates were incubated at a 37 C/5% CO2 incubator for 5 hours, 23 nL of compounds dissolved in DMSO, positive and negative controls was transferred to the assay plate by a pintool work station. The plates were incubated at 37 C for 40 hours. The luminescence intensity were measured at 0h, 8h, 16h, 24h, 32h and 40h time points using ViewLux plate reader during compound treatment.
On the % scale 0 is the no-effect control and ±100 the full control effect; potency means the concentration at half of the fitted maximal effect.

Row | SMILES | activity change, negative = cytotoxicity | Potency
1 | O=C(O)c1ccncc1 | 3.59% (inactive) | 
2 | CCC[Si](OC)(OC)OC | -2.61% (inactive) | 
3 | Cc1c(Cl)cccc1[N+](=O)[O-] | -4.48% (inactive) | 
4 | CCCCCCCCCCCCN1CCOCC1 | 9.98% (inactive) | 
5 | CCCCCCCCCC(C)C=O (stereo not given) | 3.74% (inactive) | 
6 | O=C(O)c1ccccc1-n1cc(C(=O)O)c(=O)c2cc(Nc3c(F)cc(F)cc3Cl)c(Cl)cc21 | -1.6% (inactive) | 
7 | O=C(c1ccc(Cl)cc1)c1ccc(Cl)cc1 | -20.3% (inactive) | 
8 | O=C(O)c1cccnc1Nc1cccc(C(F)(F)F)c1 | -5.49% [at 35.3 µM] (inactive) | 
9 | O=C(O)c1ccc2c(c1)nc(C(=O)NC1CCN(C3CC3)CC1)n2Cc1cc(-c2ccc(Cl)s2)on1 | 0.501% [at 15.8 µM] (inactive) | 
10 | CCCCCCCCCCCCCCCCN | 2.91% [at 35.3 µM] (inactive) | 
11 | CCCCCCCCCCCCSCCOCCO | -13.8% [at 35.3 µM] (inactive) | 
12 | Cc1c(-c2cccnc2)c2ccccc2n1CCCCC(=O)O | 5.65% (inactive) | 
13 | O=C(OCCOCCOCCOC(=O)c1ccccc1)c1ccccc1 | 9.39% (inactive) | 
14 | COc1ccc(CN(CCN(C)C)c2ncccn2)cc1 | 0.904% [at 35.3 µM] (inactive) | 
15 | CCc1c(C)[nH]c2c1C(=O)C(CN1CCOCC1)CC2 (stereo not given) | 0.694% [at 35.3 µM] (inactive) | 
16 | CCCC(=O)OCc1ccccc1 | 3.3% (inactive) | 
17 | CC(C)C[C@H](NC(=O)[C@H](Cc1ccccc1)NC(=O)c1cnccn1)B(O)O |  | 0.0756 µM (active)
18 | COc1cc(CNC(=O)CCCC/C=C/C(C)C)ccc1O |  | 4.77 µM (active)
19 | O=C(O)c1cc(C(=O)O)cc([N+](=O)[O-])c1 | 8.22% (inactive) | 
20 | O=C(O)CNc1ccccc1 | 0.613% (inactive) | 

Row | SMILES | activity change, negative = cytotoxicity | Potency
21 | C[C@@H](O)[C@H]1C(=O)N2C(C(=O)O)=C(S[C@@H]3CN[C@H](CNS(N)(=O)=O)C3)[C@H](C)[C@H]12 | 0.237% [at 35.3 µM] (inactive) | 
22 | C1CCN(CN2CCCCC2)CC1 | 19.1% (inactive) | 
23 | CCCCCCCCCCCCCCCCCCCl | 2.37% [at 6.97 µM] (inactive) | 
24 | O=c1[nH]nc(-c2ccc([N+](=O)[O-])o2)o1 | 1.49% (inactive) | 
25 | CC(C(=O)O)c1ccc2c(c1)Cc1cccnc1O2 (stereo not given) | 0.141% [at 35.3 µM] (inactive) | 
26 | CC1(C)CC(O)CC(C)(C)N1[O] | 1.17% (inactive) | 
27 | Cc1cc(C)n(CO)n1 | 2.77% (inactive) | 
28 | C=C[Si](OCC)(OCC)OCC | 16% (inactive) | 
29 | COC(=O)c1cc(Cl)ccc1[N+](=O)[O-] | 6.38% (inactive) | 
30 | CC(O)C(C)O (stereo not given) | 6.01% (inactive) | 
31 | CCCCCCCCCCCCCCCCC(=O)O | 4.99% [at 35.3 µM] (inactive) | 
32 | Nc1ncnc2c1ncn2[C@@H]1O[C@H](CO)[C@@H](O)[C@H]1O | 9.97% [at 35.3 µM] (inactive) | 
33 | CCCCCO | 0.917% (inactive) | 
34 | CC(Cc1ccccc1)(NC(=O)CN)c1ccccc1 (stereo not given) | -0.142% [at 35.3 µM] (inactive) | 
35 | O=C1C=CCCC1 | -0.586% (inactive) | 
36 | Nc1ccc(C(=O)Oc2ccccc2)c(O)c1 | -13.2% [at 35.3 µM] (inactive) | 
37 | CC1(C)C(=O)NC(=O)N1CO | 8.48% (inactive) | 
38 | CCOc1cc(OCC)c(C(C)=O)cc1OCC |  | 19.2 µM (active)
39 | OCCc1ccncc1 | 1.06% (inactive) | 
40 | Nc1ccccc1Nc1ccccc1 | 0.469% (inactive) | 

Reference: PubChem BioAssay (Tox21)
